The source of these data is PubChem BioAssay.

The source made the active and inactive calls. No stated cut-off is given here; in the data, active means nuclear beta-catenin stimulation mostly above about 4.2% (no sharp cut-off); inactive means mostly below about 10%.

This assay in a line: Wnt pathway potentiators raising nuclear beta-catenin – imaging, WNT3A-conditioned medium, mouse C2C12, NPC library, primary screen (AID 1117326). Further: reference of the scale not given here. Particulars: stronger effect = higher value.

`CCCCCCCCCCCCCCCCC(C(=O)O)C(O)(CC(=O)O)C(=O)O` (stereo unspecified): the nuclear beta-catenin stimulation was -0.9% (inactive) (at 10 µM) and -0.6% (stimulation, at 2 µM).
In the same order, the values of `COc1cc(OC)cc(OC)c1` are 1.2% (inactive) and -0.8%.
In the same order, the values of `O=C(O)CSCC(=O)NC1CCSC1=O` (stereo unspecified) are -0.4% (inactive) and 1.1%.
Turning to `C#CCN[C@@H]1CCc2ccccc21`, the nuclear beta-catenin stimulation was 0.9% (inactive) (at 10 µM) and 1.4% (stimulation, at 2 µM).
For `CN(C)C(=O)Nc1ccc(Cl)c(Cl)c1`, the nuclear beta-catenin stimulation reads like this: (at 10 µM) 3.6% (inactive); (stimulation, at 2 µM) 0.5%.
In the same order, the values of `CCC(C)n1ncn(-c2ccc(N3CCN(c4ccc(OC[C@H]5CO[C@](Cn6cncn6)(c6ccc(Cl)cc6Cl)O5)cc4)CC3)cc2)c1=O` (stereo partly specified) are 36.2% (inactive) and 34.3%.
With `CC1(C)O[C@H]2CC(=O)OC[C@]23[C@H]2CC[C@@]4(C)[C@H](c5ccoc5)OC(=O)[C@H]5O[C@]54[C@]2(C)C(=O)C[C@@H]13`, the nuclear beta-catenin stimulation is, setting by setting: (at 10 µM) -0.3% (inactive); (stimulation, at 2 µM) 0.6%.
Turning to `O=C(O)[C@@H](O)[C@H](O)[C@H](O)[C@@H](O)C(=O)O`, the nuclear beta-catenin stimulation is, setting by setting: (at 10 µM) -1.3% (inactive); (stimulation, at 2 µM) -0.3%.
As to `Cc1cccc(C(=O)O)c1O`, the nuclear beta-catenin stimulation by setting is: (at 10 µM) 0% (inactive); (stimulation, at 2 µM) 0.4%.
With `CC(=O)Oc1c(C)c(C)c2c(c1C)CC[C@@](C)(CCC[C@H](C)CCC[C@H](C)CCCC(C)C)O2`, the nuclear beta-catenin stimulation by setting is: (at 10 µM) 1.7% (inactive); (stimulation, at 2 µM) 2%.
In the same order, the values of `NC(CS)C(=O)O` (stereo unspecified) are -0.1% (inactive) and 0.4%.
The corresponding values for `O=c1[nH]cnc2nc[nH]c12` are -0.2% (inactive) and 1.5%.
As to `Oc1cc(O)c2c(c1)O[C@H](c1ccc(O)c(O)c1)[C@H](O)C2`, the nuclear beta-catenin stimulation (at 10 µM) is -1.4% (inactive) and the nuclear beta-catenin stimulation (stimulation, at 2 µM) is 1.2%.
In the same order, the values of `COc1cc(/C=C/C(=O)CC(=O)/C=C/c2ccc(O)c(OC)c2)ccc1O` are 1.5% (inactive) and -2.5%.
In the same order, the values of `O=C1O[C@H](CO)[C@@H](O)[C@H](O)[C@H]1O` are -1.1% (inactive) and 1%.
In the same order, the values of `C[N+]1(C)[C@@H]2CC(OC(=O)[C@H](CO)c3ccccc3)C[C@H]1[C@@H]1O[C@@H]12` (stereo partly specified) are 1.5% (inactive) and 0.9%.
Regarding `CC(=O)OCC(=O)[C@H]1CC[C@H]2[C@@H]3CCC4=CC(=O)CC[C@]4(C)[C@H]3CC[C@]12C`, the nuclear beta-catenin stimulation by setting is: (at 10 µM) -1.4% (inactive); (stimulation, at 2 µM) -0.5%.
In the same order, the values of `CC(=O)Nc1cccc(O)c1` are -0.7% (inactive) and 2.5%.
The corresponding values for `C[C@@H]1C[C@H]2[C@@H]3CCC4=CC(=O)C=C[C@]4(C)[C@@]3(F)[C@@H](O)C[C@]2(C)[C@@]1(O)C(=O)COP(=O)(O)O` are 1.2% (inactive) and 0.8%.
The corresponding values for `COC(=O)[C@@H](N)CS` are -1.4% (inactive) and 2.3%.
Consider `O=C(O)/C=C(\CC(=O)O)C(=O)O`, for which the nuclear beta-catenin stimulation runs as follows: (at 10 µM) -0.9% (inactive); (stimulation, at 2 µM) -0.6%.
In the same order, the values of `Oc1cccc2[nH]ccc12` are 1.5% (inactive) and -1.2%.
In the same order, the values of `CC(=O)O[C@]1(C(C)=O)CC[C@H]2[C@@H]3C=C(Cl)C4=CC(=O)CC[C@]4(C)[C@H]3CC[C@@]21C` are 1.1% (inactive) and -0.3%.
In the same order, the values of `CO[C@H]1C=CO[C@@]2(C)Oc3c(C)c(O)c4c(O)c(c(/C=N/N5CCN(C)CC5)c(O)c4c3C2=O)NC(=O)/C(C)=C\C=C[C@H](C)[C@H](O)[C@@H](C)[C@@H](O)[C@@H](C)[C@H](OC(C)=O)[C@@H]1C` are 0.6% (inactive) and 1.2%.
With `CC(=O)OCC(=O)[C@@]1(O)[C@H](OC(C)=O)C[C@H]2[C@@H]3CCC4=CC(=O)C=C[C@]4(C)[C@@]3(F)[C@@H](O)C[C@@]21C`, the nuclear beta-catenin stimulation is 0.9% (inactive) (at 10 µM) and 1.1% (stimulation, at 2 µM).
The corresponding values for `CN1CCN(c2cc3c(cc2F)c(=O)c(C(=O)O)cn3-c2ccc(F)cc2)CC1` are 0.8% (inactive) and 0.3%.
In the same order, the values of `Cc1c[nH]c2ccccc12` are 2% (inactive) and 0.3%.
With `Cc1nc2n(c(=O)c1CCN1CCC(c3noc4cc(F)ccc34)CC1)CCC[C@H]2O`, the nuclear beta-catenin stimulation was 0% (inactive) (at 10 µM) and -0.1% (stimulation, at 2 µM).
Consider `CC(C)NC[C@@H](O)COc1cccc2ccccc12`, for which the nuclear beta-catenin stimulation is, setting by setting: (at 10 µM) -0.4% (inactive); (stimulation, at 2 µM) 1.7%.
The corresponding values for `C/C=C1\[C@H]2C=C(C)C[C@]1(N)c1ccc(=O)[nH]c1C2` are -0.8% (inactive) and -0.8%.
The corresponding values for `O=C1c2ccccc2C(=O)c2c1ccc(O)c2O` are 1.2% (inactive) and 0.3%.
As for `CC(=O)Oc1cccc2c1C(=O)c1c(OC(C)=O)cc(C(=O)O)cc1C2=O`, the nuclear beta-catenin stimulation (at 10 µM) was 3.2% (inactive) and the nuclear beta-catenin stimulation (stimulation, at 2 µM) worked out at 3.4%.
The corresponding values for `CC1=C(C)C(=O)C(C(CCCCCC(=O)O)c2ccccc2)=C(C)C1=O` (stereo unspecified) are 0% (inactive) and -1%.
